Assay results as given in PubChem BioAssay AID1159580 (chemical genetic matrix, 2015).
In all, about 5,500 compounds went through this assay and about 2,000 (36%) were called active. Another 18% or so got no clear call; they are omitted. No stated cut-off is given here; in the data, active means normalized growth mostly below about 0.91 (no sharp cut-off); inconclusive means no clear call, values can overlap the other calls; inactive means mostly above about 0.92. The list shows a part of the results.

Test: chemical genetic growth profiling, strain panel (AID 1159580);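 further: tested at 20 µM; growth read once vehicle control cultures reached saturation at 30 °C; 1 = growth at the plate median or of vehicle wells; lower values mean less growth of the strain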
Details: growth OD
[1] = S. cerevisiae deletion strains, locus YDL101C, strain DUN1, active compounds read low
[2] = S. cerevisiae deletion strains, locus YHR030C, strain SLT2, active compounds read low

Measured: normalized growth

CCn1nc(C)cc1-c1nnc(Sc2ncc([N+](=O)[O-])s2)n1C
inactive: S. cerevisiae deletion strains, locus YAR019C, strain CDC15, active compounds read low 0.964 | S. cerevisiae deletion strains, locus YBL105C, strain PKC1, active compounds read low 0.968 | S. cerevisiae deletion strains, locus YBR135W, strain CKS1, active compounds read low 0.967 | S. cerevisiae deletion strains, locus YBR136W, strain MEC1, active compounds read low 0.962 | S. cerevisiae deletion strains, locus YBR160W, strain CDC28, active compounds read low 0.956 | S. cerevisiae deletion strains, locus YDL017W, strain CDC7, active compounds read low 0.974 | S. cerevisiae deletion strains, locus YDL028C, strain MPS1, active compounds read low 0.961 | [1] 0.983 | S. cerevisiae deletion strains, locus YDL108W, strain KIN28, active compounds read low 0.945 | S. cerevisiae deletion strains, locus YDL132W, strain cdc53, active compounds read low 0.966 | S. cerevisiae deletion strains, locus YDL214C, strain PRR2, active compounds read low 0.981 | S. cerevisiae deletion strains, locus YDR052C, strain DBF4, active compounds read low 0.988 | S. cerevisiae deletion strains, locus YDR054C, strain cdc34, active compounds read low 0.975 | S. cerevisiae deletion strains, locus YDR226W, strain ADK1, active compounds read low 0.959 | S. cerevisiae deletion strains, locus YDR477W, strain SNF1, active compounds read low 0.95 | S. cerevisiae deletion strains, locus YER123W, strain YCK3, active compounds read low 0.93 | S. cerevisiae deletion strains, locus YER133W, strain GLC7, active compounds read low 0.995 | S. cerevisiae deletion strains, locus YFL009W, strain cdc4, active compounds read low 0.958 | S. cerevisiae deletion strains, locus YFL029C, strain CAK1, active compounds read low 0.954 | S. cerevisiae deletion strains, locus YFR003C, strain YPI1, active compounds read low 0.971 | S. cerevisiae deletion strains, locus YFR019W, strain FAB1, active compounds read low 0.974 | S. cerevisiae deletion strains, locus YFR028C, strain CDC14, active compounds read low 0.968 | S. cerevisiae deletion strains, locus YGR040W, strain KSS1, active compounds read low 0.954 | S. cerevisiae deletion strains, locus YGR052W, strain FMP48, active compounds read low 1.02 | S. cerevisiae deletion strains, locus YGR092W, strain DBF2, active compounds read low 0.92 | [2] 1.03 | S. cerevisiae deletion strains, locus YHR079C, strain IRE1, active compounds read low 0.963 | S. cerevisiae deletion strains, locus YHR082C, strain KSP1, active compounds read low 1.01 | S. cerevisiae deletion strains, locus YHR205W, strain SCH9, active compounds read low 0.956 | S. cerevisiae deletion strains, locus YIL147C, strain SLN1, active compounds read low 0.967 | S. cerevisiae deletion strains, locus YJL095W, strain BCK1, active compounds read low 0.933 | S. cerevisiae deletion strains, locus YJL128C, strain PBS2, active compounds read low 0.94 | S. cerevisiae deletion strains, locus YJL157C, strain FAR1, active compounds read low 0.957 | S. cerevisiae deletion strains, locus YJR016C, strain ILV3, active compounds read low 0.967 | S. cerevisiae deletion strains, locus YJR066W, strain TOR1 (second series), active compounds read low 0.971 | S. cerevisiae deletion strains, locus YJR066W, strain TOR1, active compounds read low 0.921 | S. cerevisiae deletion strains, locus YKL048C, strain ELM1, active compounds read low 0.99 | S. cerevisiae deletion strains, locus YKL067W, strain YNK1, active compounds read low 1 | S. cerevisiae deletion strains, locus YKL101W, strain HSL1, active compounds read low 0.985 | S. cerevisiae deletion strains, locus YKL193C, strain SDS22, active compounds read low 0.962 | S. cerevisiae deletion strains, locus YKL203C, strain TOR2, active compounds read low 1.07 | S. cerevisiae deletion strains, locus YLR113W, strain HOG1, active compounds read low 0.971 | S. cerevisiae deletion strains, locus YLR133W, strain CKI1, active compounds read low 0.958 | S. cerevisiae deletion strains, locus YLR403W, strain SFP1, active compounds read low 0.959 | S. cerevisiae deletion strains, locus YML070W, strain DAK1, active compounds read low 0.959 | S. cerevisiae deletion strains, locus YMR001C, strain CDC5, active compounds read low 0.961 | S. cerevisiae deletion strains, locus YMR205C, strain PFK2 (second series), active compounds read low 0.996 | S. cerevisiae deletion strains, locus YMR277W, strain FCP1, active compounds read low 0.95 | S. cerevisiae deletion strains, locus YNL006W, strain LST8, active compounds read low 0.967 | S. cerevisiae deletion strains, locus YNL020C, strain ARK1, active compounds read low 0.968 | S. cerevisiae deletion strains, locus YNL161W, strain CBK1, active compounds read low 0.975 | S. cerevisiae deletion strains, locus YNL183C, strain NPR1, active compounds read low 1.04 | S. cerevisiae deletion strains, locus YNL207W, strain RIO2, active compounds read low 0.985 | S. cerevisiae deletion strains, locus YNL222W, strain SSU72, active compounds read low 0.951 | S. cerevisiae deletion strains, locus YNL307C, strain MCK1 (second series), active compounds read low 0.945 | S. cerevisiae deletion strains, locus YOL078W, strain AVO1, active compounds read low 0.965 | S. cerevisiae deletion strains, locus YOL136C, strain PFK27, active compounds read low 0.955 | S. cerevisiae deletion strains, locus YOR061W, strain CKA2, active compounds read low 0.98 | S. cerevisiae deletion strains, locus YOR119C, strain RIO1, active compounds read low 1.05 | S. cerevisiae deletion strains, locus YOR231W, strain MKK1, active compounds read low 0.927 | S. cerevisiae deletion strains, locus YOR329C, strain SCD5, active compounds read low 0.975 | S. cerevisiae deletion strains, locus YPL031C, strain PHO85, active compounds read low 0.968 | S. cerevisiae deletion strains, locus YPL153C, strain RAD53, active compounds read low 0.96 | S. cerevisiae deletion strains, locus YPL204W, strain HRR25, active compounds read low 0.965 | S. cerevisiae deletion strains, locus YPL209C, strain IPL1, active compounds read low 0.974 | S. cerevisiae deletion strains, locus YPL256C, strain CLN2, active compounds read low 0.984 | S. cerevisiae deletion strains, locus YPR025C, strain CCL1, active compounds read low 0.965 | S. cerevisiae deletion strains, locus YPR106W, strain ISR1, active compounds read low 0.96 | S. cerevisiae deletion strains, locus YPR111W, strain DBF20, active compounds read low 0.978 | S. cerevisiae deletion strains, strain NNK1, active compounds read low 0.984 | S. cerevisiae deletion strains, strain TSCII, active compounds read low 0.963

C=CCn1c(Sc2ncc([N+](=O)[O-])s2)n[nH]c1=O
inactive: [1] 0.932 | S. cerevisiae deletion strains, locus YDR150W, strain NUM1, active compounds read low 0.929 | S. cerevisiae deletion strains, locus YGR078C, strain PAC10, active compounds read low 0.944 | S. cerevisiae deletion strains, locus YGR229C, strain SMI1, active compounds read low 0.984 | [2] 0.775 | S. cerevisiae deletion strains, locus YHR087W, strain rtc3, active compounds read low 0.968 | S. cerevisiae deletion strains, locus YJL187C, strain SWE1, active compounds read low 0.948 | S. cerevisiae deletion strains, locus YJR043C, strain POL32, active compounds read low 0.968 | S. cerevisiae deletion strains, locus YJR075W, strain HOC1, active compounds read low 1 | S. cerevisiae deletion strains, locus YLR039C, strain RIC1, active compounds read low 0.8 | S. cerevisiae deletion strains, locus YLR058C, strain SHM2 (second series), active compounds read low 0.962 | S. cerevisiae deletion strains, locus YLR262C, strain YPT6, active compounds read low 0.992 | S. cerevisiae deletion strains, locus YMR219W, strain ESC1, active compounds read low 0.975 | S. cerevisiae deletion strains, locus YMR263W, strain SAP30, active compounds read low 0.938 | S. cerevisiae deletion strains, locus YMR307W, strain GAS1, active compounds read low 0.973 | S. cerevisiae deletion strains, locus YNL322C, strain KRE1, active compounds read low 0.996 | S. cerevisiae deletion strains, locus YPL055C, strain LGE1, active compounds read low 0.829
active: S. cerevisiae deletion strains, locus YAL013W, strain DEP1, active compounds read low 0.926 | S. cerevisiae deletion strains, locus YBR229C, strain ROT2, active compounds read low 0.913 | S. cerevisiae deletion strains, locus YEL061C, strain CIN8, active compounds read low 0.858 | S. cerevisiae deletion strains, locus YLR085C, strain ARP6, active compounds read low 0.359 | S. cerevisiae deletion strains, locus YML094W, strain GIM5, active compounds read low 0.813 | S. cerevisiae deletion strains, locus YNL153C, strain GIM3, active compounds read low 0.815 | S. cerevisiae deletion strains, locus YNL298W, strain CLA4 (second series), active compounds read low 0.675 | S. cerevisiae deletion strains, locus YNR030W, strain Alg12, active compounds read low 0.833 | S. cerevisiae deletion strains, locus YOL006C, strain TOP1, active compounds read low 0.219 | S. cerevisiae deletion strains, locus YPL241C, strain CIN2, active compounds read low 0.582 | S. cerevisiae deletion strains, locus YPR135W, strain CTF4, active compounds read low 0.488 | S. cerevisiae strains, strain wild type, active compounds read low 0.893
